Test results as given in PubChem BioAssay.
Records with an inconclusive call do not appear. Active and inactive are the calls of the source. Cut-off read from the data, not from the text of the source, unless noted: active = percent of DMSO control GFP below about 86%; inactive = the rest, inconclusive results apart.

What was measured:
[1] = yeast TOR pathway RPL19A-GFP modulators, primary screen, cell-based, S. cerevisiae, multiplex flow cytometry (AID 1862);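 note: lower values mimic rapamycin by blocking the RPL19A rise seen in DMSO cells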; settings: S. cerevisiae RPL19A-GFP strain, flow cytometry fluorescence, 3 h; at 10 µM; stronger effect = lower value
[2] = modulators of MEP2-GFP levels in yeast, primary screen, S. cerevisiae, multiplex flow cytometry (AID 1867;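 active = GFP response, as percent of the DMSO control, above the screen-wide mean plus 3 SD, about 139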;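 note: median GFP channel fluorescence of barcode-gated MEP2-GFP cells measured by flow cytometry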); settings: S. cerevisiae MEP2-GFP strain, 3 h, at 10 µM, stronger effect = higher value, 100% means same as DMSO wells
[3] = modulators of CIT2-GFP expression in yeast, primary screen, S. cerevisiae, GFP fusion, multiplex flow cytometry (AID 1870;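 active = percent response above a set limit, the screen-wide mean plus 3 SD, cut at about 130% in these data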;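 note: barcoded CIT2-GFP strain pooled with four other GFP strains with rapamycin as positive control; median GFP fluorescence per well over plate mean of DMSO wells so 100% = DMSO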); settings: 3 h, at 10 µM, stronger effect = higher value
[4] = modulators of LAP4-GFP expression in yeast, primary screen, S. cerevisiae, multiplex flow cytometry (AID 1873;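 active = GFP signal, as percent of the solvent control, above the screen mean plus 3 SD, about 149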); settings: 3 h, at 10 µM, stronger effect = higher value
[5] = modulators of AGP1-GFP expression in yeast TOR pathway, primary screen, cell-based, multiplex flow cytometry, S. cerevisiae (AID 1887;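 active = GFP signal above the screen-wide mean plus 3 SD, that is over about 124.5% of the solvent control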;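 note: AGP1-GFP fusion strain of S. cerevisiae within a five-strain barcoded multiplex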); settings: 3 h, at 10 µM, stronger effect = higher value
[6] = inhibitors of CD8+ T cell-vesicle binding, pilot screen, LFA-1/ICAM-1 modulator project, MLPCN validation set, flow cytometry (AID 2523;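 active = response below a set limit, under 55% cells CD8-positive and vesicle-bound, and CD8 cells' 90th-percentile brightness under 279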;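 for vesicle binding response: mean PE anti-B7-1 fluorescence of CD8+ cells relative to row control; 100% = QL9-loaded vesicles with DMSO vehicle in the same plate row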); settings: 2C mouse CD8+ T cells, at 7 µM, stronger effect = lower value; double positive events: measured here: CD8+/vesicle+ event percentage
[7] = target: Integrin beta-1 (Homo sapiens) + Integrin alpha-4 (Homo sapiens) (UniProt P13612+P05556); assay: inhibition of HUTS-21 binding to VLA-4, pilot screen, VLA-4 allosteric modulator project, U937 cells, HUTS-21 mAb, flow cytometry, validation set (AID 2674;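 active = inhibition above 50%, about 3 SD of the validation set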;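 note: antibody binding induced by the VLA-4 ligand LDV present at three times its Kd; 0% = LDV ligand with antibody and no compound and 100% = antibody without LDV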); settings: HUTS-21 LIBS mAb binding, at 6.7 µM, stronger effect = higher value, binding induced by LDV ligand
[8] = superoxide lowering in aged yeast cells, pilot screen, validation compound set (AID 2706;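 active = superoxide response below 65% of plate, a cut near 3 SD across the whole screen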;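 note: yeast exposed to compound for one week at 30 degrees C before staining; 100% = mean of all compound wells on the same plate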); settings: S. cerevisiae aging, superoxide DHE fluorescence; at 10 µM; stronger effect = lower value
[9] = target: Beta-adrenergic receptor kinase 1 (Homo sapiens) (UniProt P25098); assay: GRK2 binders displacing RNA aptamer, biochemical, validation, human GRK2, bead flow cytometry (AID 488806;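 active = aptamer binding inhibition above 30%, about 3 SD of noise from non-fluorescent compounds; inactive = inhibition at or below 30%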); settings: bead-bound GRK2, FAM-aptamer displacement, at 10 µM, stronger effect = higher value
[10] = target: Beta-2 adrenergic receptor (Homo sapiens) (UniProt P07550); assay: beta2AR agonists driving receptor internalization, pilot screen, cell-based, FAP fluorogen, flow cytometry, validation set (AID 504459;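 active = percent response above 42, roughly 3 SD of non-fluorescent test compounds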;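 note: agonist-driven loss of surface beta2AR via internalization measured by FAP dye flow cytometry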); settings: Am2.2-beta2AR cells, FAP surface receptor flow cytometry; at 10 µM; stronger effect = higher value
[11] = target: AP-2 complex subunit beta (Homo sapiens) (UniProt P63010); assay: inhibitors of arrestin peptide binding to AP2, pilot screen, biochemical, validation set, GST-AP2 beads, flow cytometry (AID 504541;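 active = inhibition above 54%, about 3 SD of non-fluorescent compounds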;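 note: AP2 carries R879A mutation and is captured from E. coli lysate; bead-bound FITC arrestin peptide fluorescence measuring arrestin peptide binding to AP2; 0% = DMSO wells and 100% = excess unlabeled arrestin peptide control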); settings: FITC arrestin peptide, at 10 µM, stronger effect = higher value, AP2 beta2 appendage fragment, R879A mutant
[12] = yeast V-ATPase proton transport modulators, S. cerevisiae, pHLuorin, HTS validation (AID 504600; in the data active = response above about 15%;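 note: plate controls were DMSO for no effect and reference compound for full effect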); settings: S. cerevisiae pHLuorin cytosolic pH, at 10 µM, stronger effect = higher value
[13] = tested on: anti-desmoglein-3 scFv antibody binding to human DSG3; assay: inhibitors of anti-DSG3 scFv binding to DSG3, pilot screen, biochemical, validation compound set, bead-based, flow cytometry (AID 588368;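 active = binding below the plate cutoff, the plate median minus 3 SD, with a reading above zero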;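 note: signal is the median channel fluorescence of bead-bound GFP antibody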); settings: Protein G beads, DSG3-Fc, scFv-GFP binding, at 10 µM, stronger effect = lower value
[14] = inhibitors of fungal efflux pumps CDR1, CDR2, MDR1, pilot screen, validation compound set, multiplex, phenotypic (AID 588506;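 active = efflux inhibition above 0.42, the validation set average plus 4 SD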;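 note: Nile Red retained in cells so higher fluorescence means more efflux inhibition; 0 = negative control wells and 1 = enniatin B 25 µM full block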); settings: S. cerevisiae pump-expressing triplex, Nile Red efflux flow cytometry; at 10 µM; stronger effect = higher value; the pumps come from Candida albicans
[15] = target: ATP-binding cassette sub-family B member 6 (Homo sapiens) (UniProt Q9NP58); assay: ABCB6 transporter inhibitors, pilot screen, K562-ABCB6 cells, flow cytometry, validation set (AID 588550;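 active = inhibition above the screen-wide mean plus 3 SD, about 51%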;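 note: 0% = DMSO wells and 100% = benzethonium chloride 70 µM positive control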); settings: K562-ABCB6 porphyrin accumulation, 1 h, at 10 µM, stronger effect = higher value
[16] = promoters of myeloid differentiation in arrested cells, primary screen, cell-based, GFP/MAC1 double positive, flow cytometry, validation set (AID 588685;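 active = differentiation response of at least 50%, scaled between solvent and reference control, from cells with both markers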;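 note: compound exposure lasts four days before antibody staining and flow analysis; 0% = DMSO wells and 100% = 5 µM fulvestrant positive control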); settings: ER-HoxA9 marrow cells, stronger effect = higher value, normalized: vehicle 0, fulvestrant 100

Sequence of AP-2 complex subunit beta (Homo sapiens) (P63010 whole entry, looked up, the tested form may be a part, one chain of several): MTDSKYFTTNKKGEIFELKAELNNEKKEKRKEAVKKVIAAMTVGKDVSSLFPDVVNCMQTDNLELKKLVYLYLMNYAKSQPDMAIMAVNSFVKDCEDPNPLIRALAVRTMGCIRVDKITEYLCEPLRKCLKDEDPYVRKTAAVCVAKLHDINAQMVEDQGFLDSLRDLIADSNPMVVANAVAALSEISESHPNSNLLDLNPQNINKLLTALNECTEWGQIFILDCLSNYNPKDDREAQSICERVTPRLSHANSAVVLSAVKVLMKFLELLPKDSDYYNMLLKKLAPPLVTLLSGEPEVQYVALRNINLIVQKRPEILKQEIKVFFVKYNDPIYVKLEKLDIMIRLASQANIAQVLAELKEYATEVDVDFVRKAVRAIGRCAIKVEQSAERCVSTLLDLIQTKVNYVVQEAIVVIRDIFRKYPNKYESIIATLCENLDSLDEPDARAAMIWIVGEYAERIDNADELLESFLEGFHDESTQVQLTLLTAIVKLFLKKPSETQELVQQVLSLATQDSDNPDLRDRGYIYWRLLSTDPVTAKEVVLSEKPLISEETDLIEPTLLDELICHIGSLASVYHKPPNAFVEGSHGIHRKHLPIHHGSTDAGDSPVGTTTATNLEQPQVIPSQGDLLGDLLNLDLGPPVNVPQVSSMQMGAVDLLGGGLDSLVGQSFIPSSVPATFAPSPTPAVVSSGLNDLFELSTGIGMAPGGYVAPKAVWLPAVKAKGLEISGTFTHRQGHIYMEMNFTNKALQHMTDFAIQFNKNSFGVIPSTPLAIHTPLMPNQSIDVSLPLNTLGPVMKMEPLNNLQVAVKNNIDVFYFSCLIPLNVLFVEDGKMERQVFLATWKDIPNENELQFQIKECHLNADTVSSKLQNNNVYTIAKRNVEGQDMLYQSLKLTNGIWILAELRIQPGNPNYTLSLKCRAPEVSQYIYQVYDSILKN
Sequence of Beta-2 adrenergic receptor (Homo sapiens) (P07550 whole entry, looked up): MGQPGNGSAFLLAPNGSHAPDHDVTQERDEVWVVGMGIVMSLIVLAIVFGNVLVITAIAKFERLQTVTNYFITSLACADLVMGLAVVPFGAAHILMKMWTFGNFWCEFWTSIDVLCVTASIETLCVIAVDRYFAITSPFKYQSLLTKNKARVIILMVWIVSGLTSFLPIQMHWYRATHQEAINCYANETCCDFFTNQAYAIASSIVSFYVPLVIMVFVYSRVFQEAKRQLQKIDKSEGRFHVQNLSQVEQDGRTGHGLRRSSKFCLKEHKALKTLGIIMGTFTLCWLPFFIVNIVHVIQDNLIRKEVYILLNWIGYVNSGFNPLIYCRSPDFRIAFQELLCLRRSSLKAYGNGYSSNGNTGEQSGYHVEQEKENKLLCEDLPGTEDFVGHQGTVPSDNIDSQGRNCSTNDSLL
Sequence of Integrin beta-1 (Homo sapiens) + Integrin alpha-4 (Homo sapiens) (P05556 whole entry, looked up): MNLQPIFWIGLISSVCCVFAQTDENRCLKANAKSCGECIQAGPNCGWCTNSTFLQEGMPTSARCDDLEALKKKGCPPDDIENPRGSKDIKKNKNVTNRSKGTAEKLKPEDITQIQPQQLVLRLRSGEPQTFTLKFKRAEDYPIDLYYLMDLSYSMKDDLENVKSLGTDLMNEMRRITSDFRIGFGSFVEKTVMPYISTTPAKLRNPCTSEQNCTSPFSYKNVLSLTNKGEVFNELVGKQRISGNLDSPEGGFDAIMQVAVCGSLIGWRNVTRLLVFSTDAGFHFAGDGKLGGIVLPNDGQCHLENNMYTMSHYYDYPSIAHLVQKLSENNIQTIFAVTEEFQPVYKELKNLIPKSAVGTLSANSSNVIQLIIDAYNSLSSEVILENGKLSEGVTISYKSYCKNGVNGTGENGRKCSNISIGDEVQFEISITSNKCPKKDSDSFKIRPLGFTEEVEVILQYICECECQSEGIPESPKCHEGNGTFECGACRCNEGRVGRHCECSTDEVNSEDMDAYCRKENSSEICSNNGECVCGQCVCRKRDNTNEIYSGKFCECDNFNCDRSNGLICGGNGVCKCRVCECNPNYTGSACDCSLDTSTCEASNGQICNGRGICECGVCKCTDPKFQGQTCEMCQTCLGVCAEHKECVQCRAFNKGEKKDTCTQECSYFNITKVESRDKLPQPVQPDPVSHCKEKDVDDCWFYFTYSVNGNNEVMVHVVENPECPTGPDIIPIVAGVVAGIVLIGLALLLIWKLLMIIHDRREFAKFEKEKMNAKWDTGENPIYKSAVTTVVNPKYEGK
Sequence of Integrin beta-1 (Homo sapiens) + Integrin alpha-4 (Homo sapiens) (P13612 whole entry, looked up): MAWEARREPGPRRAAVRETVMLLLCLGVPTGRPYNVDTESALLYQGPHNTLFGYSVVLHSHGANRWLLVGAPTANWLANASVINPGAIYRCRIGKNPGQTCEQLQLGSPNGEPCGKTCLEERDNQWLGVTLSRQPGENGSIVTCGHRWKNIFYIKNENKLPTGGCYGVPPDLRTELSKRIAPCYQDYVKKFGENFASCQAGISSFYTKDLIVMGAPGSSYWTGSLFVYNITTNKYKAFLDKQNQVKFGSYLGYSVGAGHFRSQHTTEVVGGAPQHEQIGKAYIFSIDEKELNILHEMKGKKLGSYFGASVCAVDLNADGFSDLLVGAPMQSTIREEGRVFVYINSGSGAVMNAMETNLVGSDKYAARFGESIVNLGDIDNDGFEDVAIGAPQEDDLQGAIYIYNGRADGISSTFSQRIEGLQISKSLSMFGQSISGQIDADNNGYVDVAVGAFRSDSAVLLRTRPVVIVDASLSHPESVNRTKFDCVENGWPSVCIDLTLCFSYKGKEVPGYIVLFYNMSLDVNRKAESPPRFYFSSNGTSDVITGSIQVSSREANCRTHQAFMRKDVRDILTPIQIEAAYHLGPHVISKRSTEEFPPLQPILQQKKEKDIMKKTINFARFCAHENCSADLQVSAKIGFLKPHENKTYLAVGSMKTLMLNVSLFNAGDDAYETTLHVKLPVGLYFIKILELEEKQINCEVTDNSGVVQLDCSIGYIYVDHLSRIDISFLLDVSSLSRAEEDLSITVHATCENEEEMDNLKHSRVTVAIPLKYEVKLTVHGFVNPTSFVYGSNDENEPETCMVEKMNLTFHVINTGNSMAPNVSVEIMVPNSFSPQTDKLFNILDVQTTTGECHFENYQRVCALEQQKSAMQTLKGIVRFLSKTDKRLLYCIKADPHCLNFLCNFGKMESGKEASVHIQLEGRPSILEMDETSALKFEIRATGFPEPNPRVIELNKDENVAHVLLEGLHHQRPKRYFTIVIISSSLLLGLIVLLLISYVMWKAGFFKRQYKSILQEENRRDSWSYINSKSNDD
Sequence of ATP-binding cassette sub-family B member 6 (Homo sapiens) (Q9NP58 whole entry, looked up): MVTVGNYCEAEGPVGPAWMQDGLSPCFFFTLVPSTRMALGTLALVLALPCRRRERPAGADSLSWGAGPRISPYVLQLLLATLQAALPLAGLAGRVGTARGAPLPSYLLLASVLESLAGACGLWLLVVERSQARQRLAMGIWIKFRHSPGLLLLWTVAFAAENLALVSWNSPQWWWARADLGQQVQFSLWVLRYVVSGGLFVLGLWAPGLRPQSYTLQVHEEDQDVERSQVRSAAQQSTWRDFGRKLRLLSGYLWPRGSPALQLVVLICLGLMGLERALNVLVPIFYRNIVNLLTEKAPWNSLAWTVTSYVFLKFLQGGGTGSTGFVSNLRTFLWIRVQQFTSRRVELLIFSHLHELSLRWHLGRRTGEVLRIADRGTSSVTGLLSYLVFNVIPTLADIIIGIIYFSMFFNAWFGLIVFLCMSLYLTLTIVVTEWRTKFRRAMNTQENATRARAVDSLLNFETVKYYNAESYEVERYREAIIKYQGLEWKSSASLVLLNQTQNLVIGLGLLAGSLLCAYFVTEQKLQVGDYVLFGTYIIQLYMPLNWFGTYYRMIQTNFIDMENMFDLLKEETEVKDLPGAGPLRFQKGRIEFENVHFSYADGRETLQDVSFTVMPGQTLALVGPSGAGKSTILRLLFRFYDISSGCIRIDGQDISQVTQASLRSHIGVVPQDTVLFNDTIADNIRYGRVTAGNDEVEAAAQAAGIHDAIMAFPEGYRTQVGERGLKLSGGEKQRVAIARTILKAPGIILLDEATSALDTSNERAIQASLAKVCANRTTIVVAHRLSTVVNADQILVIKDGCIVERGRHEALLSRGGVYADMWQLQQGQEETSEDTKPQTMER
Sequence of Beta-adrenergic receptor kinase 1 (Homo sapiens) (P25098 whole entry, looked up): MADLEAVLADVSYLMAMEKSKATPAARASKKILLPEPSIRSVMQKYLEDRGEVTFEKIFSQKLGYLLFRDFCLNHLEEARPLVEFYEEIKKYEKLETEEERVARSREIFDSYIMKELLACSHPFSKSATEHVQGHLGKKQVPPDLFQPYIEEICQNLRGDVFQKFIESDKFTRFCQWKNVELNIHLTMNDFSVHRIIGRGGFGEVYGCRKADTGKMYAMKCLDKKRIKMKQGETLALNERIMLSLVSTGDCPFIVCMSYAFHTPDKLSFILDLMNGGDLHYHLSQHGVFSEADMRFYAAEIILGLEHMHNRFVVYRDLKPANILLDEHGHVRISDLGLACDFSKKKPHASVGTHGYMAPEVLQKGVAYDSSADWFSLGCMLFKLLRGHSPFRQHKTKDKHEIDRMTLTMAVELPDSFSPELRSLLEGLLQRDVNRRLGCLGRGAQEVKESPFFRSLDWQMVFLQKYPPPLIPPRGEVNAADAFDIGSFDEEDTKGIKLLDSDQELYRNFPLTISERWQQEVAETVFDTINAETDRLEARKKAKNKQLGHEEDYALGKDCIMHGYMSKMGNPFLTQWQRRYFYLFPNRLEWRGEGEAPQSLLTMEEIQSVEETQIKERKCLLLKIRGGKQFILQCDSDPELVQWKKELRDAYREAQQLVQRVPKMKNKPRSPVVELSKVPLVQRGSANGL

COc1ccc(-c2[nH]ncc2CN(C)C(C)c2ccon2)c(OC)c1 (stereo not drawn)
inactive: percent of DMSO control GFP [1] 92.4% | GFP response vs DMSO [2] 137% | percent response of DMSO control [3] 106% | GFP response vs DMSO [4] 78.7% | GFP response, % of DMSO [5] 91% | vesicle binding response [6] 143% | inhibition [7] 10.3% | superoxide response (% of plate) [8] 99.7% | aptamer binding inhibition [9] 2% | response [10] -3.13% | inhibition [11] 8% | response [12] -3.5% | binding (% of control) [13] 105% | efflux inhibition (fraction of control) [14] 0.01 | inhibition [15] 11% | differentiation response [16] -4.91%
61.9%: double positive events [6]

O=C(c1ccc(Cl)cc1)C1CCCN(Cc2ccc(Oc3ncccn3)cc2)C1 (stereo not drawn)
65.7%: double positive events [6]
inactive: percent of DMSO control GFP [1] 108% | GFP response vs DMSO [2] 104% | percent response of DMSO control [3] 106% | GFP response vs DMSO [4] 87.2% | GFP response, % of DMSO [5] 96.5% | vesicle binding response [6] 227% | inhibition [7] 24.4% | superoxide response (% of plate) [8] 93.5% | aptamer binding inhibition [9] 2% | response [10] -3.98% | inhibition [11] -1.25% | response [12] 2.78% | binding (% of control) [13] 106% | efflux inhibition (fraction of control) [14] -0.12 | inhibition [15] 21% | differentiation response [16] -6.03%

O=Cc1ccccc1Oc1ccccc1
57.3%: double positive events [6]
inactive: percent of DMSO control GFP [1] 93.3% | GFP response vs DMSO [2] 125% | percent response of DMSO control [3] 115% | GFP response vs DMSO [4] 86.4% | GFP response, % of DMSO [5] 90.3% | vesicle binding response [6] 200% | inhibition [7] -14.9% | superoxide response (% of plate) [8] 107% | aptamer binding inhibition [9] -5% | response [10] -1.17% | inhibition [11] 32.8% | response [12] -3.79% | binding (% of control) [13] 107% | efflux inhibition (fraction of control) [14] 0.12 | inhibition [15] -2% | differentiation response [16] 33.6%

CCOC(=O)c1c(C)oc2c1C(=O)c1ccccc1C2=O
inactive: percent of DMSO control GFP [1] 111% | GFP response vs DMSO [2] 102% | percent response of DMSO control [3] 107% | GFP response vs DMSO [4] 104% | GFP response, % of DMSO [5] 99.9% | vesicle binding response [6] 316% | inhibition [7] -16.1% | superoxide response (% of plate) [8] 126% | aptamer binding inhibition [9] 5% | response [10] 3.7% | inhibition [11] 0.55% | response [12] 0.26% | binding (% of control) [13] 96.7% | efflux inhibition (fraction of control) [14] -0.22 | inhibition [15] -26% | differentiation response [16] -0.36%
59.4%: double positive events [6]

Cc1[nH]nc(-c2ccc(O)cc2O)c1Oc1ccccc1
inactive: percent of DMSO control GFP [1] 106% | GFP response vs DMSO [2] 100% | percent response of DMSO control [3] 114% | GFP response vs DMSO [4] 93.3% | GFP response, % of DMSO [5] 103% | vesicle binding response [6] 53.1% | inhibition [7] 4.73% | superoxide response (% of plate) [8] 95.8% | aptamer binding inhibition [9] 1% | response [10] -4.61% | inhibition [11] -10.9% | response [12] -4.45% | binding (% of control) [13] 96.3% | efflux inhibition (fraction of control) [14] -0.32 | inhibition [15] 3% | differentiation response [16] 8.06%
61.9%: double positive events [6]

O=C(Nc1ncc2c(n1)CC(c1ccco1)CC2=O)c1ccco1 (stereo not drawn)
inactive: percent of DMSO control GFP [1] 93.9% | GFP response vs DMSO [2] 113% | percent response of DMSO control [3] 95.8% | GFP response vs DMSO [4] 132% | GFP response, % of DMSO [5] 95.7% | vesicle binding response [6] 187% | inhibition [7] -11.3% | superoxide response (% of plate) [8] 102% | aptamer binding inhibition [9] 6% | response [10] -16% | inhibition [11] 1.11% | response [12] -0.72% | binding (% of control) [13] 99.1% | efflux inhibition (fraction of control) [14] 0.01 | inhibition [15] 1% | differentiation response [16] -18.4%
55%: double positive events [6]

COc1ccc(OC)c(S(=O)(=O)N2CCCc3ccccc32)c1
58.6%: double positive events [6]
inactive: percent of DMSO control GFP [1] 101% | GFP response vs DMSO [2] 104% | percent response of DMSO control [3] 91.3% | GFP response vs DMSO [4] 126% | GFP response, % of DMSO [5] 105% | vesicle binding response [6] 124% | inhibition [7] 15% | superoxide response (% of plate) [8] 97.2% | aptamer binding inhibition [9] 5% | response [10] 2.04% | inhibition [11] 2.15% | response [12] -1.7% | binding (% of control) [13] 105% | efflux inhibition (fraction of control) [14] 0.18 | inhibition [15] 24% | differentiation response [16] -8.96%

COc1ccc2[nH]c(=O)c(CNC3CCCCC3)cc2c1
63.6%: double positive events [6]
inactive: percent of DMSO control GFP [1] 102% | GFP response vs DMSO [2] 103% | percent response of DMSO control [3] 106% | GFP response vs DMSO [4] 98% | GFP response, % of DMSO [5] 99.9% | vesicle binding response [6] 244% | inhibition [7] 11% | superoxide response (% of plate) [8] 106% | aptamer binding inhibition [9] 2% | response [10] -1.53% | inhibition [11] -0.94% | response [12] 1.21% | binding (% of control) [13] 95.5% | efflux inhibition (fraction of control) [14] -0.01 | inhibition [15] -1% | differentiation response [16] 0.24%

CCOC(=O)c1oc2cc(O)cc(C)c2c(=O)c1-c1cscn1
inactive: percent of DMSO control GFP [1] 100% | GFP response vs DMSO [2] 105% | percent response of DMSO control [3] 91% | GFP response vs DMSO [4] 119% | GFP response, % of DMSO [5] 102% | vesicle binding response [6] 182% | inhibition [7] 3.67% | superoxide response (% of plate) [8] 101% | aptamer binding inhibition [9] 4% | response [10] -3.97% | inhibition [11] 24.6% | response [12] -5.59% | binding (% of control) [13] 101% | efflux inhibition (fraction of control) [14] -0.06 | inhibition [15] 3% | differentiation response [16] 5.6%
58.7%: double positive events [6]
